In PubChem BioAssay:
The source made the active and inactive calls. Unless noted, no rule for the calls is given here.

How the values were obtained:
[1] = anti-His antibody binders, primary screen, artefact control for SMM control protein annotation, biochemical, small-molecule microarray, 635 nm fluorescence (AID 1128); conditions: anti-His Alexa647 antibody binding, higher = more signal;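 also: score merges feature fluorescence with signal-to-noise for each printed compound spot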
[2] = system: Human papillomavirus type 1a E7 protein (residues 1-88); test: HPV1a E7 small-molecule binders, primary screen, biochemical, small-molecule microarray, residues 1-88, 635 nm (AID 1129); conditions: small-molecule microarray binding, fluorescence 635 nm; higher = more signal
[3] = molecular target: Focal adhesion kinase 1 (Homo sapiens) (UniProt Q05397); test: small-molecule microarray binders of FAK, primary screen, biochemical, 635/667 nm fluorescence, BSA, DTT (AID 1130); conditions: PTK2 binding, 635 nm fluorescence, higher = more signal;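 also: composite of spot emission at 667 nm and signal to noise over triplicate slides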
Chain of Focal adhesion kinase 1 (Homo sapiens) (Q05397 whole entry, looked up): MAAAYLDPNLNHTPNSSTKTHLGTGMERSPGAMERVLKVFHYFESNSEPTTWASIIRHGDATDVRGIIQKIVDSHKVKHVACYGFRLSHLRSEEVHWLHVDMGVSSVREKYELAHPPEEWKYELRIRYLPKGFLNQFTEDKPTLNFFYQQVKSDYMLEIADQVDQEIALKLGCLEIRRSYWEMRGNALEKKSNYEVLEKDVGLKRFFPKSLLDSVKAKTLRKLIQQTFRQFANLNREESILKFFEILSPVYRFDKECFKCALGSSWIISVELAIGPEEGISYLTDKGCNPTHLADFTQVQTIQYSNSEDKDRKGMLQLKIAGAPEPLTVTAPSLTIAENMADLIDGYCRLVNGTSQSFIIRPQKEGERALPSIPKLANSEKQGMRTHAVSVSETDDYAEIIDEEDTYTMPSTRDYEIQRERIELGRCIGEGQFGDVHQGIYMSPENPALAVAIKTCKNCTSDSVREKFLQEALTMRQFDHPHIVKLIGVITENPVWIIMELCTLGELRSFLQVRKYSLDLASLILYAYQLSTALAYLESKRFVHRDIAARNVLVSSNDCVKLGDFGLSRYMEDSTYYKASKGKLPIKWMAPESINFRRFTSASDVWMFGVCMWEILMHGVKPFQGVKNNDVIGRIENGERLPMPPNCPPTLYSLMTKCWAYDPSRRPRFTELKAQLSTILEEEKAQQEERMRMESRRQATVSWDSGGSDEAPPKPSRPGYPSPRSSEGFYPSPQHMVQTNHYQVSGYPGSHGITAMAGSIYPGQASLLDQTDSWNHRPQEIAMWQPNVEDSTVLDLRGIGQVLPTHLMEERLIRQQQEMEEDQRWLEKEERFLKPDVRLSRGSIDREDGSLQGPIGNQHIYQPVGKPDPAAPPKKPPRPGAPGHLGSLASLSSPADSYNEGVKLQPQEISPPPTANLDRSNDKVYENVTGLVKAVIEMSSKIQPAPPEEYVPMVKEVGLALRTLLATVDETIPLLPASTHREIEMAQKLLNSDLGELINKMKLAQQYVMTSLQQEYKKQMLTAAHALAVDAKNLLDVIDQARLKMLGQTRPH

[4] = system: Fibrinogen (Alexa647-labelled); test: fibrinogen binders on compound microarrays, profiling panel, artefact control for SMM control-protein annotation, biochemical, small-molecule microarray, 635/667 nm fluorescence (AID 1131); conditions: fibrinogen-A647 binding fluorescence, higher = more signal;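 also: z-score merges 667 nm fluorescence with per-spot signal-to-noise over triplicate slides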
[5] = molecular target: Follistatin (Homo sapiens) (UniProt P19883); test: follistatin binders on small-molecule microarrays, primary screen, biochemical, small-molecule microarray, 635/667 nm fluorescence (AID 1132); conditions: FST binding, 635 nm fluorescence, higher = more signal
Chain of Follistatin (Homo sapiens) (P19883 whole entry, looked up): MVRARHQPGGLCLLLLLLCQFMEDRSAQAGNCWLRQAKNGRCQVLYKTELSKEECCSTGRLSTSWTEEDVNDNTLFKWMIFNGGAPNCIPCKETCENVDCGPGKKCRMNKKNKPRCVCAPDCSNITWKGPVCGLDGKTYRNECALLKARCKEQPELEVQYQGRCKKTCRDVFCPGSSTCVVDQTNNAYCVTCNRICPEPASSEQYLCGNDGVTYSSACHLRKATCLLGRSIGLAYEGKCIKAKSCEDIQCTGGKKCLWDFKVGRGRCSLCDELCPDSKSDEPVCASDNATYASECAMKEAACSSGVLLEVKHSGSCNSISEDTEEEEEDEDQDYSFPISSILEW

[6] = molecular target: Fibroblast growth factor 2 (Homo sapiens) (UniProt P09038); test: FGF2 binders on small-molecule microarrays, primary screen, biochemical, small-molecule microarray, 635/667 nm fluorescence (AID 1133); conditions: small-molecule microarray binding, FGF2, fluorescence 635/667; higher = more signal
Chain of Fibroblast growth factor 2 (Homo sapiens) (P09038 whole entry, looked up): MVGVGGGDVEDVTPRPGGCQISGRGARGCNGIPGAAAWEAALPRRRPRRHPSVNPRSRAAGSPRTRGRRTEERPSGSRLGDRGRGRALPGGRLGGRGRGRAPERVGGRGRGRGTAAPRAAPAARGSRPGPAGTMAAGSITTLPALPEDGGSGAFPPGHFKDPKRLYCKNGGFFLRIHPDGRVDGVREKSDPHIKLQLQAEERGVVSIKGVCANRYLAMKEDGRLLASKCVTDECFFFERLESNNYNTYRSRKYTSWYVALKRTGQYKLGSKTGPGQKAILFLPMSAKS

[7] = mitochondrial membrane potential change in A549 cells, profiling panel, cell-based, JC-1 fluorescence, basal, 24 h, 100 nL (AID 1138); conditions: higher = more signal;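 also: A549 lung adenocarcinoma cells under basal conditions with no added stimulus; test concentration not given here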
[8] = system: Lefty1; test: Lefty1 binders on small-molecule microarrays, primary screen, biochemical, small-molecule microarray, 635/667 nm fluorescence (AID 1139); conditions: small-molecule microarray binding, fluorescence 635/667; higher = more signal
[9] = system: wheat germ agglutinin (Triticum aestivum), Alexa647-labelled; test: wheat germ agglutinin binders on compound microarrays, profiling panel, artefact control for SMM control-protein annotation, biochemical, small-molecule microarray, 635/667 nm fluorescence (AID 1140); conditions: WGA-A647 binding, 635 nm fluorescence, higher = more signal;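 also: score merges 667 nm feature emission with signal to noise over triplicate slides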
[10] = molecular target: Luciferin 4-monooxygenase (Photinus pyralis) (UniProt P08659); test: firefly luciferase enzyme inhibitors, primary screen, biochemical, luminescence, purified enzyme, 2006 set (AID 1141); conditions: SteadyGlo luminescence, 30 min, higher = more signal, called active from +8 up or from −8 down;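 also: cell-free assay with purified firefly luciferase at 100 ng per well in PBS; test concentration not given here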
Chain of Luciferin 4-monooxygenase (Photinus pyralis) (P08659 whole entry, looked up): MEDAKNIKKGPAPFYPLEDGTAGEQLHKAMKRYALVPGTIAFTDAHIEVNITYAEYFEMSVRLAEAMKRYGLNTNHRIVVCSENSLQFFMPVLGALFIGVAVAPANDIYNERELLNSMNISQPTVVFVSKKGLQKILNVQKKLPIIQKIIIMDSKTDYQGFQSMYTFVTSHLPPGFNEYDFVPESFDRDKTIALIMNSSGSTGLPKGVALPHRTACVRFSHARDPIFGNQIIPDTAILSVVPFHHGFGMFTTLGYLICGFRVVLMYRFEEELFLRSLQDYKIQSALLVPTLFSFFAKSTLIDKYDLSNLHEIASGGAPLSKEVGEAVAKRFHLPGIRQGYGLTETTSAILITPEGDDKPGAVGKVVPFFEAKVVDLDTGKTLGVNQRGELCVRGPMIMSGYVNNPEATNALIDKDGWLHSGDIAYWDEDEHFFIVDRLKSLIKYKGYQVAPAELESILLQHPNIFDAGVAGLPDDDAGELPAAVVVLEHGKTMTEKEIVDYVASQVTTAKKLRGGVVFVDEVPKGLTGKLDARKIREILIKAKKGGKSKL

[11] = system: Wnt5a (protein binding on small-molecule microarray); test: Wnt5a binders on small-molecule microarray, primary screen, biophysical, 635/667 nm fluorescence (AID 1142); conditions: 635 nm fluorescence, higher = more signal;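 also: fluorescence read at 667 nm with signal to noise per printed feature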
[12] = cell viability in Huh7 cells, primary screen, cytotoxicity control for HCV replication inhibitor project, CellTiter-Glo luminescence, basal, 48 h (AID 1143); conditions: Huh7 HCV replicon, higher = more signal, called active from +8 up or from −8 down;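 also: Huh7 hepatoma cells carrying a hepatitis C replication reporter with no stimulus; test concentration not given here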
[13] = P. aeruginosa biofilm formation inhibitors, primary screen, PAO1 strain, BacTiter-Glo luminescence, LB-PBS (AID 1144); conditions: 12 h, higher = more signal
[14] = CREB reporter modulators without forskolin, primary screen, cell-based, PC12, CRE-LacZ reporter, unstimulated (AID 1145); conditions: no forskolin, luminescence, 4.5 h, higher = more signal, called active from +8 up or from −8 down
[15] = CREB reporter modulators under forskolin, primary screen, cell-based, PC12, CRE-LacZ reporter, forskolin-stimulated (AID 1146); conditions: luminescence, 4.5 h, higher = more signal, called active from +8 up or from −8 down;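 also: PC12 cells with 6xCRE LacZ reporter stimulated by forskolin 10 µM; beta-galactosidase reporter signal reflecting CREB driven transcription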
[16] = molecular target: Streptavidin (Streptomyces avidinii) (UniProt P22629); test: streptavidin binders on small-molecule microarray, primary screen, artefact control for SMM compound annotation, biophysical, 635/667 nm fluorescence (AID 1147); conditions: streptavidin binding, higher = more signal;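 also: signal reflects streptavidin binding to arrayed compounds as a control protein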
Chain of Streptavidin (Streptomyces avidinii) (P22629 whole entry, looked up): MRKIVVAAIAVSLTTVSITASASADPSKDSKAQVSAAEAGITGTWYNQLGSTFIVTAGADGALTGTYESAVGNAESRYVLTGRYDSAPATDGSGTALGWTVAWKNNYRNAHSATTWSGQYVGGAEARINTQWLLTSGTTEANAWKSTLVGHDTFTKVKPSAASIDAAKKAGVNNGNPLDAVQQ

[17] = small-molecule binders of probe aInhba, primary screen, biochemical, small-molecule microarray, 635/667 nm fluorescence (AID 1148); conditions: higher = more signal;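 also: score merges 667nm spot fluorescence with signal-to-noise for antibody binding to printed compounds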
[18] = molecular target: Torsin-1A (Homo sapiens) (UniProt O14656); test: torsin A binders from cell lysate, primary screen, small-molecule microarray, wild-type, 635/667 nm (AID 1149); conditions: COS7 hTOR1A-WT lysate, 635 nm fluorescence, higher = more signal
Chain of Torsin-1A (Homo sapiens) (O14656 whole entry, looked up): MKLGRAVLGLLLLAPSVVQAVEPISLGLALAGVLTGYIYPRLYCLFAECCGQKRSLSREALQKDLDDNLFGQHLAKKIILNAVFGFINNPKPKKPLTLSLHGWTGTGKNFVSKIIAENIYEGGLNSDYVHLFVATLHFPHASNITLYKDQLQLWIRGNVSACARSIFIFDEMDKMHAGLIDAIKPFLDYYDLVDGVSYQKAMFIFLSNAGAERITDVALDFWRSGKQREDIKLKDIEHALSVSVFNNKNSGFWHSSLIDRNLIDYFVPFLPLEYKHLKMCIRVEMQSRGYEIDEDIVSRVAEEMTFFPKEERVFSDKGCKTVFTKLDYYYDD

[19] = molecular target: Torsin-1A (Homo sapiens) (UniProt O14656); test: small-molecule binders of mutant TOR1A in lysate, primary screen, cell lysate, small-molecule microarray, COS7 lysate, 635/667 nm fluorescence (AID 1150); conditions: COS7 hTOR1A mutant lysate, 635 nm fluorescence, higher = more signal;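 also: score pools 667 nm emission and signal to noise measuring lysate protein binding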
[20] = system: Sonic hedgehog protein (Shh); test: small-molecule binders of Shh protein, primary screen, biochemical, small-molecule microarray, 635/667 nm fluorescence (AID 1151); conditions: small-molecule microarray binding, 635 nm fluorescence; higher = more signal;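 also: Shh protein binding to compounds spotted on small-molecule microarray slides; score combines spot fluorescence intensity with signal-to-noise across triplicate slides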

Compound	composite z-score [1]	composite z-score [2]	composite z-score [3]	composite z-score [4]	composite z-score [5]	composite z-score [6]	z-score [7]	composite z-score [8]	composite z-score [9]	z-score [10]	composite z-score [11]	z-score [12]	z-score [13]	z-score [14]	z-score [15]	composite z-score [16]	composite z-score [17]	composite z-score [18]	composite z-score [19]	composite z-score [20]
COCCOC(=O)N1C(=O)[C@@]2(c3cc(C#CC4=CCCCC4)ccc31)[C@H](c1ccc(OCCO)cc1)N1[C@H](c3ccccc3)[C@H](c3ccccc3)OC(=O)[C@H]1[C@@H]2C(=O)N1CCc2cc(OC)c(OC)cc2C1	0.936	1.19	0.647	0.874	0.989	1.32	-0.729	1.11	-0.0709	-2.35 (inactive)	0.687	-0.496 (inactive)	-0.536 (inactive)	-0.258 (inactive)	-0.513 (inactive)	0.606	0.346	0.359	1.17	1.32
Cc1ccc(C2C3C(=O)CC4C(=O)N(c5ccccc5)C(=O)C4C3CN2S(=O)(=O)c2ccc(C)cc2)cc1 (stereo not given)	1.16	1.24	-0.177	0.403	0.24	0.294	-0.112	0.0507	0.912	0.732 (inactive)	0.731	-0.966 (inactive)	0.538 (inactive)	-0.826 (inactive)	-0.743 (inactive)	0.525	0.255	0.0484	0.392	0.205
COC(=O)c1c(CC[C@@H](CO)NC(=O)N[C@H](Cc2ccccc2)Cn2cc(-c3ccccn3)nn2)oc(C(C)=O)c1C(=O)OC	1.52	-0.178	0.0026	0.801	0.0798	0.451	-0.117	0.004	0.205	0.67 (inactive)	-0.293	-0.105 (inactive)	0.542 (inactive)	0.367 (inactive)	0.453 (inactive)	0.946	-0.105	0.813	0.0502	0.248
NCCCCCNC(=O)[C@H]1C[C@H]2C(=O)N[C@@H](Cc3ccccc3)C(=O)N2[C@H]1c1cccc(OCCO)c1	0.614	0.624	0.163	0.962	1.07	0.159	1.07	0.0778	0.782	-1.4 (inactive)	-0.0768	-0.535 (inactive)	-0.2 (inactive)	1.49 (inactive)	-0.389 (inactive)	0.951	0.205	0.5	0.71	0.102
CN(C)CCCCCCNC(=O)[C@@H]1C[C@@H]2C(=O)N[C@@H](CCCC[N+](C)(C)C)C(=O)N2[C@@H]1c1ccc(O)cc1	0.486	-0.396	0.678	-0.335	0.82	0.825	-0.147	0.798	0.427	-0.882 (inactive)	0.133	-0.217 (inactive)	0.0162 (inactive)	0.155 (inactive)	-0.0457 (inactive)	-0.253	-0.589	0.659	0.771	1.66
COC(=O)[C@@]1(Cc2ccc(F)cc2)[C@H]2c3cc(C(=O)N(C)C)n(Cc4ccc(C)o4)c3C[C@H]2CN1C(=O)c1ccccc1	1.17	0.761	-0.42	-1.92	-1.96	-1.4	0.546	-1.2	0.319	0.483 (inactive)	0.798	-2.07 (inactive)	-0.927 (inactive)	0.387 (inactive)	-0.554 (inactive)	-0.649	1.7	4.51	4.51	-0.81
C=CC[C@@]1(C(=O)N2CCCCC2)N=C(c2ccc(OCCCO)cc2)O[C@@H]1c1ccccc1N=[N+]=[N-]	2.24	1.23	0.407	0.957	1.09	0.162	-0.35	0.0928	1.06	-10.4 (active)	0.288	-4.35 (inactive)	-0.588 (inactive)	4.01 (inactive)	-1.53 (inactive)	1.18	0.0391	-0.151	1.03	-0.0797
CC(C)[Si](C#C[Si](C(C)C)(C(C)C)C(C)C)(O[C@H](C)c1cn(Cc2ccccc2)nn1)C(C)C	0.386	1.01	0.677	0.872	0.509	0.427	0.0378	0.56	0.502	-0.398 (inactive)	0.0406	-0.182 (inactive)	-0.324 (inactive)	-0.0848 (inactive)	-0.624 (inactive)	1.32	-0.0405	0.709	0.5	0.372
O=C1C2C=CC(C(O)C=Cc3ccc([N+](=O)[O-])cc3)N(Nc3ccccc3F)C2C(=O)N1c1ccccc1 (stereo not given)	1.41	1.23	0.545	0.995	1.11	0.211	-0.607	0.522	1	-0.252 (inactive)	0.265	-0.071 (inactive)	0.0113 (inactive)	-0.424 (inactive)	-0.156 (inactive)	1.77	0.095	0.422	0.31	-0.0025
